Reference: PubChem BioAssay
Calls of active or inactive are those of the source. Unless noted, the rule behind the calls is not given here.

What was measured:
[1] = compound effects on lung adenocarcinoma cell viability – A549, calcein-AM fluorescence, 48 h, basal, profiling panel (AID 1162); conditions: higher = more signal; note: test concentration not given here
[2] = compound effects on differentiated 3T3-L1 adipocyte viability – cell-based, 3T3-L1 adipocytes, calcein-AM fluorescence, 48 h, basal, profiling panel (AID 1163); conditions: 3T3-L1 adipocytes viability, higher = more signal; note: test concentration not given here
[3] = compound effects on hepatocellular carcinoma cell viability – HepG2, calcein-AM fluorescence, 48 h, basal, profiling panel (AID 1164); conditions: higher = more signal; note: test concentration not given here
[4] = compound effects on multiple myeloma cell viability – MM1S, calcein-AM fluorescence, 48 h, basal, profiling panel (AID 1165); conditions: higher = more signal; note: test concentration not given here
[5] = calcein-AM signal in unstimulated myeloma cells – cell-based, calcein-AM fluorescence, 48 h, PK04 Diversity Set, profiling panel (AID 1166); conditions: RPMI8226 myeloma viability, higher = more signal;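 note: cells grown under basal conditions without added stimulus; test concentration not given here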
[6] = JC-1 mitochondrial signal, unstimulated HepG2 cells – cell-based, JC-1 fluorescence, 24 h, 100 nL compound, profiling panel (AID 1167); conditions: HepG2 mitochondrial potential, higher = more signal; note: test concentration not given here
[7] = JC-1 mitochondrial signal, unstimulated adipocytes – cell-based, JC-1 fluorescence, 3T3-L1 adipocytes, 24 h, 100 nL compound, profiling panel (AID 1168); conditions: JC-1 mitochondrial fluorescence, higher = more signal, called active from +8 up or from −8 down; note: test concentration not given here
[8] = JC-1 mitochondrial signal, unstimulated myeloma cells – cell-based, JC-1 fluorescence, RPMI8226, 24 h, 100 nL compound, profiling panel (AID 1169); conditions: JC-1 mitochondrial potential fluorescence, higher = more signal; note: test concentration not given here
[9] = JC-1 mitochondrial signal, unstimulated MM1S myeloma – cell-based, JC-1 fluorescence, 24 h, 100 nL compound, profiling panel (AID 1170); conditions: MM1S mitochondrial potential, higher = more signal; note: test concentration not given here
[10] = resazurin metabolic signal in A549 cells – cell-based, resazurin fluorescence, 24 h, PK04 Diversity Set, profiling panel (AID 1171); conditions: A549 viability, higher = more signal, called active from +8 up or from −8 down; note: test concentration not given here
[11] = resazurin metabolic signal in HepG2 cells – cell-based, resazurin fluorescence, 24 h, PK04 Diversity Set, profiling panel (AID 1172); conditions: HepG2 viability, higher = more signal; note: test concentration not given here
[12] = budding yeast growth changes without added modifier – OD600, strain BY4716, 24 h, basal condition, primary screen (AID 1173); conditions: S. cerevisiae BY4716 growth, OD600, 24 h; higher = more signal, called active from +8 up or from −8 down
[13] = viability profiling in MM1S myeloma cells – cell-based, resazurin fluorescence, basal, 24 h, PK04 Diversity Set, profiling panel (AID 1174); conditions: higher = more signal, called active from +8 up or from −8 down; note: test concentration not given here
[14] = target: Dihydroorotate dehydrogenase (quinone), mitochondrial (Plasmodium falciparum (isolate 3D7)) (UniProt Q08210); test: inhibition of P. falciparum DHODH – biochemical, C-terminal His tag, absorbance 600 nm, primary screen (AID 1175); conditions: PfDHODH enzyme, DCIP absorbance 600 nm; higher = more signal, called active from +8 up or from −8 down;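 note: recombinant parasite enzyme with a five histidine tag at its C terminus; test concentration not given here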
[15] = inhibition of PAO1 biofilm formation – strain PAO1, LB-PBS medium, absorbance 600 nm, primary screen (AID 1176); note: test concentration not given here; conditions: P. aeruginosa PAO1 growth/biofilm, A600, 12 h; higher = more signal
[16] = growth modulation of vineyard yeast isolate – strain RM11-1a, OD600, basal, 24 h, primary screen (AID 1177);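 note: cultures grown under basal conditions with no added stressor; test concentration not given here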; conditions: S. cerevisiae RM11-1a growth, OD600, 24 h; higher = more signal, called active from +8 up or from −8 down
[17] = growth of efflux-deficient E. coli DRC39 – strain DRC39, OD650, 24 h, E. coli filamentation inducers, primary screen (AID 1178);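 note: growth measured as culture turbidity by optical density at 650 nm; test concentration not given here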; conditions: E. coli DRC39 acrAB, higher = more signal, called active from +8 up or from −8 down
[18] = growth of efflux-deficient E. coli DRC39 – strain DRC39, OD650, 48 h, E. coli filamentation inducers, primary screen (AID 1179);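 note: screen aims at cell division blockers that make cells filament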; conditions: E. coli DRC39 delta-acrAB growth, higher = more signal, called active from +8 up or from −8 down
[19] = viability profiling in RPMI8226 myeloma cells – cell-based, resazurin fluorescence, basal, 24 h, PK04 Diversity Set, profiling panel (AID 1180); conditions: higher = more signal;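 note: RPMI8826 multiple myeloma cell line at 5000 cells per well; test concentration not given here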
[20] = target: E3 ubiquitin-protein ligase XIAP (Homo sapiens) (UniProt P98170); test: small molecules binding XIAP protein – biophysical, small-molecule microarray, fluorescence 635 nm, primary screen (AID 1181); conditions: higher = more signal;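 note: score merges 667 nm emission and signal to noise over triplicate slides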
Sequence of E3 ubiquitin-protein ligase XIAP (Homo sapiens) (P98170 whole entry, looked up): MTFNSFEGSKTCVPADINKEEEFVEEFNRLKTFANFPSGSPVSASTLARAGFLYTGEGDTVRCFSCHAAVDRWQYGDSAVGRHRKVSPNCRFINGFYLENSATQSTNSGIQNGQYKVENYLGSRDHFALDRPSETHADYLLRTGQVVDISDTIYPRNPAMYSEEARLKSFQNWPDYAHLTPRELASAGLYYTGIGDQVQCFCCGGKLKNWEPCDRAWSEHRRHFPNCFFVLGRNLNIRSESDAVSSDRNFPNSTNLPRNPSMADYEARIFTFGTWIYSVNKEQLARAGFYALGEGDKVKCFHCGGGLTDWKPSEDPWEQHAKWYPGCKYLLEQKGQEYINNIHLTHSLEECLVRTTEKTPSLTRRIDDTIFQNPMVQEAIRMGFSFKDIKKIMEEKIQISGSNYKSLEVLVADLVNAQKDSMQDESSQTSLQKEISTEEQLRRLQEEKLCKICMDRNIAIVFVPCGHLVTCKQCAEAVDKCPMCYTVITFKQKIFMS

Sequence of Dihydroorotate dehydrogenase (quinone), mitochondrial (Plasmodium falciparum (isolate 3D7)) (Q08210 whole entry, looked up): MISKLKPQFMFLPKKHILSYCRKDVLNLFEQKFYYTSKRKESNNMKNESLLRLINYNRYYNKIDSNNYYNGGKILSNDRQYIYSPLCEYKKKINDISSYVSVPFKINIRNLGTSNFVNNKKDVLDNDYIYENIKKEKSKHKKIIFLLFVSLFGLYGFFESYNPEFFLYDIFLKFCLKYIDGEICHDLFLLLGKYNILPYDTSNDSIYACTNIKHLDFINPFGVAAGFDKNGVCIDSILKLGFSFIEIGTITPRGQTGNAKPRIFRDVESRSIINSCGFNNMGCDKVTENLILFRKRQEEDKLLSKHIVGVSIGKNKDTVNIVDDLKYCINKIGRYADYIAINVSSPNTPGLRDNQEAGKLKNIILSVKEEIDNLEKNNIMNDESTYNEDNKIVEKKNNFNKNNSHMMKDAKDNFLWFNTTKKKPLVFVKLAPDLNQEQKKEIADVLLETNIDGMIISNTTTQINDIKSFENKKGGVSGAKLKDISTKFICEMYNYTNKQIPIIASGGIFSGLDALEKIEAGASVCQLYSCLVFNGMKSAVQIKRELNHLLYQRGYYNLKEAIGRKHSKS

| SMILES | z-score [1] | z-score [2] | z-score [3] | z-score [4] | z-score [5] | z-score [6] | z-score [7] | z-score [8] | z-score [9] | z-score [10] | z-score [11] | z-score [12] | z-score [13] | composite z-score [14] | z-score [15] | z-score [16] | z-score [17] | z-score [18] | z-score [19] | composite z-score [20] |
| --- | --- | --- | --- | --- | --- | --- | --- | --- | --- | --- | --- | --- | --- | --- | --- | --- | --- | --- | --- | --- |
| CC[C@@H]1C=C(C(=O)O)[C@H](c2ccc(C#N)cc2)N1S(=O)(=O)c1ccc(C)cc1 | -0.484 | -0.364 | -1 | 0.492 | -0.95 | -0.968 | -0.552 (inactive) | 0.875 | -1.06 | -0.858 (inactive) | -0.835 | 0.965 (inactive) | -0.933 (inactive) | -1.93 (inactive) | -0.0601 (inactive) | -0.242 (inactive) | -0.266 (inactive) | -0.0211 (inactive) | -1.21 | 0.0153 |
| O=C1OCCC/C=C\[C@H]2OC34C=CCN(c5ccc6ccccc6c5)C(=O)[C@H]3N(CCO)C(=O)[C@@H]4C12 (stereo not given in full) | 0.451 | 1.91 | -0.569 | 1.3 | -0.205 | -0.00127 | -0.622 (inactive) | -0.0898 | 1.03 | -1.48 (inactive) | -0.75 | 0.307 (inactive) | -0.997 (inactive) | 0.257 (inactive) | -0.634 (inactive) | 0.571 (inactive) | -0.937 (inactive) | -1.04 (inactive) | -0.15 | 0.275 |
| C=CCNC(=O)[C@@H]1[C@H]2C(=O)O[C@H](c3ccccc3)[C@H](c3ccccc3)N2[C@H](c2ccccc2OCCO)[C@@]12C(=O)Nc1ccc(C#CCCO)cc12 | -0.368 | 0.953 | 0.151 | -0.66 | -0.485 | -0.699 | 0.959 (inactive) | -0.435 | -0.608 | 0.322 (inactive) | 0.282 | 0.634 (inactive) | 0.373 (inactive) | 1.22 (inactive) | 4.62 (inactive) | 1.96 (inactive) | -1.09 (inactive) | -2.17 (inactive) | -0.315 | 0.0461 |
| COCC(=C=CC[C@H](O)c1ccccc1OCCO)C[C@H](O)c1ccccn1 | 1.12 | 0.381 | 0.781 | 0.943 | 0.139 | 1.01 | -0.443 (inactive) | -0.471 | -1.09 | -0.0836 (inactive) | 0.839 | -0.329 (inactive) | 0.324 (inactive) | -2.09 (inactive) | 0.354 (inactive) | -0.115 (inactive) | 0.696 (inactive) | 0.547 (inactive) | -0.543 | -0.102 |
| COC(=O)[C@@]1(Cc2ccccc2)[C@H]2c3cc(C(=O)N(C)C)n(Cc4ccc(C)o4)c3C[C@H]2CN1C(=O)c1ccccc1 | -2.02 | 0.827 | -0.735 | -1.01 | -3.69 | 0.598 | -2.61 (inactive) | -0.951 | -1.88 | -1.42 (inactive) | -0.98 | 1.51 (inactive) | -3.41 (inactive) | -2.93 (inactive) | 3.55 (inactive) | 1.25 (inactive) | -0.513 (inactive) | -1.08 (inactive) | -3.13 | 0.696 |
| [N-]=[N+]=NCc1ccccc1[C@H]1OC(c2ccc(OCCCO)cc2)=N[C@@]1(Cc1ccccc1N=[N+]=[N-])C(=O)NCC(O)CO (stereo not given in full) | -0.471 | 0.517 | -0.353 | -3.22 | -3.36 | -0.504 | -0.618 (inactive) | -0.962 | -0.934 | 0.286 (inactive) | -0.144 | -1.39 (inactive) | -0.898 (inactive) | -0.407 (inactive) | 0.758 (inactive) | 0.313 (inactive) | -0.0245 (inactive) | -0.188 (inactive) | -1.06 | 0.133 |
| C=CC[C@@]1(C(=O)NCCCOC)N=C(c2ccc(OCCCO)cc2)O[C@@H]1c1ccccc1 | 0.689 | 0.457 | 0.83 | 0.611 | 0.751 | -0.166 | 1.21 (inactive) | -0.323 | 0.193 | -0.706 (inactive) | -0.843 | -1.85 (inactive) | -0.203 (inactive) | -1.65 (inactive) | -0.375 (inactive) | -1.27 (inactive) | -0.12 (inactive) | 1.13 (inactive) | -0.1 | 0.065 |
| COCCCNC(=O)[C@@]1(CCC(=O)OC(C)(C)C)N=C(c2ccc(OCCCO)cc2)O[C@H]1c1ccccc1N=[N+]=[N-] | 0.618 | 0.251 | 0.977 | -1.21 | -1.16 | 1.74 | 3.98 (inactive) | -1.15 | -0.386 | 1.38 (inactive) | 1.6 | -0.497 (inactive) | -0.0477 (inactive) | -0.291 (inactive) | -0.165 (inactive) | 0.252 (inactive) | 1.42 (inactive) | 0.268 (inactive) | 0.72 | -0.0773 |
| C=CCNC(=O)[C@H]1[C@@H]2C(=O)O[C@@H](c3ccccc3)[C@@H](c3ccccc3)N2[C@@H](c2ccccc2OCCO)[C@]12C(=O)N(C(=O)OCCOC)c1ccc(C#CC3(O)CCCCCC3)cc12 | -0.293 | 0.905 | -0.0307 | -3.15 | -4.56 | -0.341 | 1.18 (inactive) | -1.14 | -1.7 | -2.4 (inactive) | -0.536 | -0.0911 (inactive) | -3.39 (inactive) | -1.12 (inactive) | 2.42 (inactive) | 0.0382 (inactive) | 0.0979 (inactive) | 0.975 (inactive) | -4.17 | -0.259 |
